According to PubChem BioAssay AID1903 (Southern Research Specialized Biocontainment Screening …, 2009):
Where “and” joins values, the source holds several entries; their conditions need not be identical. Identical values can stand only once. The campaign covered roughly 310,000 compounds. About 1,200 (0.39%) were called active. The rule behind the calls is not given here. A selection follows. Entries with a potency or affinity are not part of this list.

These compounds were tested against Large T antigen (Simian virus 40) (UniProt P03070) (assay: TAg ATPase/helicase activity blockers – biochemical (AID 1903)). Settings: SV40 large T antigen ATPase/helicase inhibition assay; at 20 µM; hits give high values.
Sequence of Large T antigen (Simian virus 40) (P03070 whole entry, looked up): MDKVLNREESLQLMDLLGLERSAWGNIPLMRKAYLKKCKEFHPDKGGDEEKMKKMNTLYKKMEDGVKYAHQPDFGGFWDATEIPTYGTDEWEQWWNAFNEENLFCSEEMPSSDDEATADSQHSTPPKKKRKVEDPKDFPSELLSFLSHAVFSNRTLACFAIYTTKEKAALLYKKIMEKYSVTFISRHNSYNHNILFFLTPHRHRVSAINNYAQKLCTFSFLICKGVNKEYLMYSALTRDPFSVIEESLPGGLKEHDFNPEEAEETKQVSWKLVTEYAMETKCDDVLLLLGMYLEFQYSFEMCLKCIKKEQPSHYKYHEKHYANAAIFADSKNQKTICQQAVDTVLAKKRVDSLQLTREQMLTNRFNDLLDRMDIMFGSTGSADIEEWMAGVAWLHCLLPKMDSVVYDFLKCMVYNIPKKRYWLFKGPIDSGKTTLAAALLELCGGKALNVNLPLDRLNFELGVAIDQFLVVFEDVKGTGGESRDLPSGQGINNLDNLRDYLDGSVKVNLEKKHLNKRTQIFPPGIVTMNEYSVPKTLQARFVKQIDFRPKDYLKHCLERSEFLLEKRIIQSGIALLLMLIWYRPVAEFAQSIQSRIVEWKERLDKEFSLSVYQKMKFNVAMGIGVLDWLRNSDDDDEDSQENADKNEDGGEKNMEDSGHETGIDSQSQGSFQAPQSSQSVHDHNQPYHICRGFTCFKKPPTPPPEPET

Row | Structure (SMILES) | inhibition
1 | COc1cccc(-c2cc(C(=O)Nc3cc(C)on3)no2)c1 | 3.2% (inactive)
2 | Cc1ccc2oc(=O)c3cnn(CC(=O)NCCCOC(C)C)c3c2c1 | 5.01% (inactive)
3 | CCOC(=O)Cc1csc(NC(=O)c2ccc3c(c2)OCO3)n1 | -7.42% (inactive)
4 | COc1ccc(/C=C2/SC(c3ccc(C)cc3)=NC2=O)cc1OC | 7.06% (inactive)
5 | COc1cc(/C=C2\SC(c3ccc(C)cc3)=NC2=O)cc(OC)c1OC | 14.7% (inactive)
6 | COc1ccc(/C=C2\SC(c3ccc(C)cc3)=NC2=O)cc1OC | 4.55% (inactive)
7 | NC1=NC(=O)/C(=C/c2cc(Br)c(O)c(Br)c2)S1 | 23.3% (inactive)
8 | O=C(Nc1ccc(CN2CCOCC2)cc1)c1ccc(Br)o1 | 4.15% (inactive)
9 | CCCc1nn(-c2cc(Cl)ccc2OC)c2c1C(=O)CC(C)(C)C2 | 2.88% (inactive)
10 | CC(=O)N(c1ccc2oc(=O)sc2c1)S(=O)(=O)c1ccc(C(=O)O)cc1 | 23.9% (inactive)
11 | CC(C)C(=O)N(c1ccc2oc(=O)sc2c1)S(=O)(=O)c1cccs1 | 22.8% (inactive)
12 | CCCC(=O)N(c1ccc2oc(=O)sc2c1)S(=O)(=O)c1cccs1 | 34.4% (inactive)
13 | CC(C)C(=O)N(c1ccc2oc(=O)sc2c1)S(=O)(=O)c1ccccc1 | 25.6% (inactive)
14 | Cc1ccsc1C(=O)OCC(=O)NCc1ccc2c(c1)OCO2 | 20.1% (inactive)
15 | O=C(O)C1CC=CCC1C(=O)N1CCCC1 (centres undefined) | -0.98% (inactive)
16 | O=C1NC(=O)/C(=C\c2ccsc2)N1 | 2.09% (inactive)
17 | COCOc1cc(O)c2c(=O)c(OCOC)c(-c3ccc(OCOC)c(OCOC)c3)oc2c1 | 7.99% (inactive)
18 | COc1c(-c2ccc(O)c(O)c2)oc2cc(O)cc(O)c2c1=O | 9.05% (inactive)
19 | CCn1c(SCC(=O)Nc2nccs2)nnc1-c1ccc(S(=O)(=O)N2CCCCCC2)cc1 | -0.295% (inactive)
20 | Cc1ccc(S(=O)(=O)N2CCCC(C(=O)NCC3CCCO3)C2)cc1 (centres undefined) | 3.23% (inactive)
21 | Cc1ccc(S(=O)(=O)N2CCN(S(=O)(=O)c3ccccc3)C2)cc1 | 6.18% (inactive)
22 | O=S(=O)(c1ccc(Cl)cc1)N1CCCCCC1 | 20.7% (inactive)
23 | CC1CN(S(=O)(=O)c2ccccc2)C(C)CN1S(=O)(=O)c1ccccc1 (centres undefined) | 8.4% (inactive)
24 | CN1CCN(S(=O)(=O)c2ccc(Cl)cc2)CC1 | 0.99% (inactive)
25 | CCCN(CCC)C(=O)Cc1coc2ccc3ccccc3c12 | 3.36% (inactive)

Row | Structure (SMILES) | inhibition
26 | Cc1cc2cc(CNC(=O)Nc3ccccc3)ccc2n1C | 4.59% (inactive)
27 | O=C1NCCN/C1=C\C(=O)c1ccc(Cl)cc1 | 12.3% (inactive)
28 | CCOc1ccc(NC(=O)COn2nnc3ccc(S(=O)(=O)N4CCOCC4)cc32)cc1 | 11.2% (inactive)
29 | CCOc1ccccc1-c1c2cc(O)c(=O)cc-2oc2cc(O)c(O)cc12 | 15.8% (inactive)
30 | COc1ccc(OC)c(-c2c3cc(O)c(=O)cc-3oc3cc(O)c(O)cc23)c1 | 73.4% (inactive)
31 | O=c1cc(-c2ccccc2[N+](=O)[O-])oc2ccccc12 | 1.45% (inactive)
32 | Cc1c2cc(O)c(=O)cc-2oc2cc(O)c(O)cc12 | 57.6% (inactive)
33 | CCOc1ccccc1NC(=O)CSc1nnc(CNC(=O)c2cc(OC)c(OC)c(OC)c2)o1 | 5.49% (inactive)
34 | COc1ccccc1CNC(c1ccccc1)c1ccccc1 | 21.1% (inactive)
35 | COc1ccc(C2NC(c3ccc(OC)c(OC)c3OC)C(C)C(=O)C2C)c(OC)c1OC (centres undefined) | -0.23% (inactive)
36 | CCOC(=O)C(Sc1cc(C)nc(N)n1)C(C)=O (centres undefined) | 7.31% (inactive)
37 | CCc1c(C)nc(N)nc1Cl | 10.9% (inactive)
38 | O=C1C=C(Nc2ccc(Cl)cc2)CC(c2ccco2)C1 (centres undefined) | 24.2% (inactive)
39 | O=C1C=C(Nc2cccc(O)c2)CC(c2ccco2)C1 (centres undefined) | 6.63% (inactive)
40 | COc1ccccc1-c1ocnc1C(=O)N1CCN(S(=O)(=O)c2ccc(NC(C)=O)cc2)CC1 | 4.74% (inactive)
41 | CCOC(=O)c1c(C)nc2ccccc2c1-c1ccccc1 | 5.96% (inactive)
42 | CN(C)c1ccc(N/C=C/C(=O)C(C)(C)C)cc1 | 27.8% (inactive)
43 | COc1ccc(N/C=C/C(=O)C(F)(F)F)cc1 | 9.63% (inactive)
44 | O=C(/C=C/Nc1ccccc1)c1ccccc1 | 10.3% (inactive)
45 | CN(C)c1ccc(N/C=C/C(=O)c2ccc(F)cc2)cc1 | 18.2% (inactive)
46 | Cc1ccc(-c2nn(-c3ccccc3)cc2C(N)=O)o1 | 1% (inactive)
47 | COc1ccc(CN2CCN(C(=O)CCC(=O)Nc3nnc(C(F)(F)F)s3)CC2)cc1F | 25.2% (inactive)
48 | CCn1c(C)nc2cc(C(=O)N/N=C(\C)c3ccc(N4CCOCC4)cc3)ccc21 | 9.23% (inactive)
49 | O=C1[C@H]2CCCC[C@H]2C(=O)N1CCCCN1CCN(c2nsc3ccccc23)CC1 | 11.2% (inactive)
50 | Oc1c(CN2CCCC(C(F)(F)F)C2)cc(Cl)c2ccccc12 (centres undefined) | 6.33% (inactive)

Row | Structure (SMILES) | inhibition
51 | COc1ccc(CN2C(=O)CSCC2=O)cc1OC | 23.5% (inactive)
52 | CC1CCCN(S(=O)(=O)c2cnc[nH]2)C1 (centres undefined) | 16.4% (inactive)
53 | Cc1ccc(S(=O)(=O)Cc2ccc([N+](=O)[O-])cc2)cc1 | 12.8% (inactive)
54 | CC(=O)c1ccc([N+](=O)[O-])c(CS(=O)(=O)c2ccc(Cl)cc2)c1 | 2.52% (inactive)
55 | C=CCNc1nc(-c2cc3ccccc3o2)cs1 | 16.7% (inactive)
56 | COc1ccc([C@@H]2CC=C(C(=O)O)[C@H](c3cccc(Cl)c3)N2S(=O)(=O)c2ccccc2C)cc1 | 20.5% (inactive)
57 | COc1cc(-c2cc(=O)c3c(O)c(OC)c(OC)c(OC)c3o2)cc(OC)c1OC | 1.45% (inactive)
58 | COc1ccc(-c2cc(=O)c3c(OC)c(OC)c(OC)c(OC)c3o2)cc1OC | 8.13% (inactive) and 2.63% (inactive) and 16.4% (inactive)
59 | COc1ccc(-c2cc(=O)c3ccccc3o2)cc1 | 4.04% (inactive)
60 | COc1cc(-c2cc(=O)c3c(O)cc(O)cc3o2)ccc1O | 11.8% (inactive)
61 | Nc1nnc(-c2cccc([N+](=O)[O-])c2)o1 | -0.81% (inactive)
62 | CCCCCCn1cc(C(=O)OCC)c(=O)c2cc(F)c(F)cc21 | 20.5% (inactive)
63 | CCC(C)C(NC(=O)C(N)CC(C)C)C(=O)NC(CCC(=O)OCc1ccccc1)C(N)=O (centres undefined) | -6.23% (inactive)
64 | O=C(O)c1cc(NCc2cccs2)ccc1N1CCOCC1 | 16.1% (inactive)
65 | O=C(O)c1ccc(NCc2cccs2)cc1 | 5.7% (inactive)
66 | CC(=O)Nc1ccc(NCc2cccs2)cc1 | 15.1% (inactive)
67 | COC(=O)c1cc(NCc2cccs2)ccc1N1CCOCC1 | 36.1% (inactive)
68 | O=C(COC(=O)COc1ccccc1[N+](=O)[O-])Nc1ccc(S(=O)(=O)N2CCCCC2)cc1 | 9.97% (inactive)
69 | CC(=O)Nc1ccc(NC(=O)CSc2nnc(NC(=O)c3cccc(F)c3)s2)cc1 | 7.35% (inactive)
70 | COc1ccc(CC2(CO)COc3ccccc3C2=O)cc1 (centres undefined) | 18% (inactive)
71 | CCn1c(SCC(=O)Nc2cc(OC)ccc2OC)nnc1C1CCCCC1 | 5.72% (inactive)
72 | CN(C)C(=O)COC(=O)c1cc(Cl)cc(Cl)c1N | 7.1% (inactive)
73 | CCOC(=O)C1=C(CCc2ccccc2)NC(=O)NC1c1ccc(C#N)cc1 (centres undefined) | 13.1% (inactive)
74 | O=C1C(Cl)=C(N2CCOCC2)C(=O)N1c1ccccc1F | 11.2% (inactive)
75 | O=C(Nc1ccc(N2CCOCC2)cc1)C1CCN(S(=O)(=O)c2ccccc2F)CC1 | 13.6% (inactive)

Row | Structure (SMILES) | inhibition
76 | O=C1C(Cc2ccccc2)Nc2ncnc(N3CCOCC3)c2N1Cc1ccc(Cl)cc1 (centres undefined) | 9.83% (inactive)
77 | COc1ccc(N=c2sc3ccccc3n2C)cc1 | 7.43% (inactive)
78 | Cn1c(=Nc2ccccc2)sc2ccccc21 | -5.34% (inactive)
79 | CC1CCCCN1c1ncnc2ccccc12 (centres undefined) | 0.555% (inactive)
80 | CC(C)OC(=O)Cc1nc2sc(-c3ccccc3)cc2c(=O)[nH]1 | 6.88% (inactive)
81 | CNCc1ccccc1Sc1ccc(O)c(O)c1 | -1% (inactive)
82 | CNCc1ccccc1Sc1cccc(O)c1 | 25.7% (inactive)
83 | CN(C)Cc1ccccc1Sc1ccc(Br)cc1 | 9.88% (inactive)
84 | CCN(CC)Cc1ccccc1Sc1ccccc1 | 16.5% (inactive)
85 | CCC(C)C(NC(=O)c1ccc(Cl)cc1)C(=O)Nc1cccnc1 (centres undefined) | -3.25% (inactive)
86 | CCOC(=O)c1c(NC(=O)CSc2nnnn2C)sc(CC)c1C | 4.57% (inactive)
87 | O=C(N/C(=C/c1cccs1)C(=O)N1CCOCC1)c1ccccc1 | 6.38% (inactive)
88 | CN1CCN(c2nc(-c3ccccc3O)nc3ccccc23)CC1 | 3.42% (inactive)
89 | Cc1ccc(Nc2nc(N3CCOCC3)c3ccccc3n2)cc1 | 6.59% (inactive)
90 | COc1ccc(Nc2nc(N3CCCCC3)c3ccccc3n2)cc1 | 8.24% (inactive)
91 | COc1ccc(Nc2nc(N3CCCC3)c3ccccc3n2)cc1 | 17.3% (inactive)
92 | COc1ccc(OC)c(NC(=O)CSc2ccc(-c3ccco3)nn2)c1 | 11.7% (inactive)
93 | CC(C)(C)OC(=O)[C@H](Cc1ccccc1)NC(=O)c1nc[nH]c1C(=O)N1CCN(c2ccccc2)CC1 | 10.9% (inactive)
94 | Cc1cc(C(=O)NNC(=S)NCc2ccco2)n(C)n1 | -6.03% (inactive)
95 | CC(=O)OCCCNc1cc(Sc2nc3ccccc3s2)c2nonc2c1[N+](=O)[O-] | 22% (inactive)
96 | CCC(=O)OCCNc1cc(Sc2nc3ccccc3s2)c2nonc2c1[N+](=O)[O-] | 10.9% (inactive)
97 | CC(C)C(=O)N1CCC(Cc2ccccc2)CC1 | 12.3% (inactive)
98 | O=C1C=CC(=O)N1c1ccc(I)cc1Cl | 8.61% (inactive)
99 | COc1cc(Cl)c(S(=O)(=O)N2CCCC2)cc1Cl | 17.9% (inactive)
